# According to PubChem BioAssay (NCI):
# Where “and” joins values, the source holds several entries; their conditions need not be identical. Identical values can stand only once. About 79,000 compounds went through this panel and 15% of them were active in at least one assay; those are over-represented in the sample as a whole. Values without a mark were called inactive. Cut-off read from the data, not from the text of the source: active = growth inhibition above about 70%; inactive = the rest.
# Assay: NCI Yeast Anticancer Drug Screen. Data for the mec2-1 strain (AID 157)
# Conditions: S. cerevisiae mec2-1 strain, active compounds read high; at 50.0 µM unless noted
# Procedure, shortened: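 Test agents were screened against the mec2-1 yeast strain, with defined DNA repair or cell cycle alteration. Growth was scored as inhibition against vehicle-only controls.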
row,SMILES,growth inhibition
1,Nc1ccc(OCc2ccccc2)cc1[N+](=O)[O-],-30.8%
2,COC(=O)c1cc(C(=O)OC)c(CC(=O)C(=O)NC2C3CC4CC(C3)CC2C4)nc1CC(=O)C(=O)NC1C2CC3CC(C2)CC1C3 (stereo not given),25.2%
3,COc1ccc(-c2nnc(N)s2)cc1OC,2.7%
4,CC1(CO)C2CCC(CC2)C1CO (stereo not given),1.85%
5,CC(C)CCCC(C)C1CCC2C3CC4OC45CC(O)CCC5(C)C3CCC12C (stereo not given),18.1%
6,COC(=O)C(Cc1ccccc1)C(=O)C(CC(=O)OC(C)(C)C)NC(=O)OC(C)(C)C (stereo not given),1.15%
7,O=C(O)c1cscc1Cc1cccs1,-13.7%
8,CSc1ccc(NC(=O)c2ccc(Cl)cc2)cc1,-6.05%
9,COc1ccc2c(c1)-c1c(ccc(OC)c1O)CC(c1ccccc1)[N+](C)(C)CC2 (stereo not given),10.7%
10,CC1=Nc2ccccc2C12C(c1ccccc1)C(c1ccccc1)C(=O)N1c3ccccc3CC12 (stereo not given),-16.4%
11,O=CC(O)C(Cl)C(Cl)C(O)CCl (stereo not given),-1.85% and -3.6%
12,C=C1CC[C@@H](C)[C@](C)(CCc2ccoc2)C/C=C\C=C/1C(=O)O,30.8%
13,O=c1[nH]c(=O)c2[nH]c(Br)nc2[nH]1,-4.3%
14,N#CC(C(=O)C(=O)Nc1nccs1)c1ccccc1 (stereo not given),-0.85%
15,CCCCc1cc(C(=O)OC/C(C)=N/NC(N)=O)c2ccccc2n1,25.8%
16,CC(=O)Nc1cccc(OC(=O)Nc2ccc(F)c(Cl)c2)c1,60.7%
17,OC1COC(OCc2ccccc2)C(O)C1O (stereo not given),-25.7% and -19.6%
18,COc1nc(NC2OC(CO)C(O)C(O)C2O)c(I)c(=O)[nH]1 (stereo not given),-3.4%
19,CC(=O)CC(C)(C)c1cc(-c2ccccc2)on1,5.4%
20,COc1ccc(C(c2ccc(OC)cc2)N2C(=O)CCC2C(=O)O)cc1 (stereo not given),21.2%

row,SMILES,growth inhibition
1,CCOC(=O)c1cccc(N)c1C(=O)OCCN(CC)CC,0.15%
2,CCCCCCC1OC(C)C(C)O1 (stereo not given),13.7%
3,O=C(O)C1(F)CC1(c1ccccc1)c1ccccc1 (stereo not given),9.7%
4,c1nc2nc(N3CCOCC3)nc(N3CCOCC3)c2[nH]1,-0.8%
5,COc1ccccc1C(=O)N/N=C/c1cccc([N+](=O)[O-])c1,3.1%
6,COC(=O)c1ccccc1NS(=O)(=O)c1ccc(Cl)cc1,66.1%
7,CO/N=C1/OC(=O)OCC1(c1ccccc1)c1ccccc1,-3.4%
8,CCOC(=O)C(C)NC(=O)c1ccccc1 (stereo not given),-8.5%
9,Cn1c([N+](=O)[O-])cnc1CSc1nc(-c2ccccc2)no1,1.8%
10,COC1CCC(=O)N1CN(C(C)=O)c1ccc(C)cc1 (stereo not given),9.1%
11,COc1ccc(COC(=O)Nc2ccc(Br)cc2)c(OC)c1,33.6%
12,O=C1OC(c2ccccc2)=N/C1=C\c1ccccc1,-12.6% and 10.6%
13,CCC1(C=O)C(=O)NC(=O)N1C (stereo not given),1.05%
14,CCN(CCOC)C(C)=O,2.25%
15,O=C1CCCc2ccc3c(c21)CC1(Cc2cc4c(cc2C1)CCCC4)C3,9.15%
16,CN(C)c1ccc(NC(=O)C(c2ccccc2)c2ccccc2)cc1,-14.6%
17,ClC(Cl)(Cl)c1ncnc2nc[nH]c12,-11.8%
18,O=c1c(O)c(-c2cc(O)c(O)c(O)c2)oc2cc(O)cc(O)c12,-21.1%
19,CCOC(CC(=O)NCCNC(C)=O)OCC,4.6%
20,O=C1c2ccccc2CC(c2ccccc2)N1c1ccccc1 (stereo not given),0.4%
